Test results: PubChem BioAssay AID652233 (Johns Hopkins Ion Channel Center, 2013)
The campaign covered roughly 2,300 compounds. Fewer than 10 were called active.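 Rule for the calls: active = yellow fluorescent protein signal ratio exceeding the buffer control mean by over 5 SD of those controls; inactive = the rest.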 These entries were drawn from the full list.

experiment: iodide YFP quench changes in parental YFP-HEK293, counter-screen for TMEM16A inhibitor project, cell-based (AID 652233); settings: ionomycin, at 10 µM;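 note: ratio is mean of duplicate wells from kinetic YFP trace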

| SMILES | YFP ratio F(max-min)/F0 |
| --- | --- |
| Cc1nc2ccccc2cc1OCc1ccc(F)cc1 | -0.66 (inactive) |
| CCCCNC(=O)CSc1nc2n[nH]c(C)c2c(=N)n1-c1cccc(Cl)c1C | -0.786 (inactive) |
| c1ccc(-c2nnc(SCc3nc4ccccc4[nH]3)o2)cc1 | -1.02 (inactive) |
| COc1ccc(OCC(=O)NCCc2ccc(S(N)(=O)=O)cc2)cc1 | -0.874 (inactive) |
| COc1ccc(S(=O)(=O)NCCCCOc2ccc(Cl)cc2)cc1 | -1.14 (inactive) |
| O=C(CNCCC1=CCCCC1)Nc1ccccc1N1CCCCCC1 | -1.09 (inactive) |
| CN(c1cccc(NC(=O)c2ccc(CN3CCc4ccccc4C3)cc2)c1)S(C)(=O)=O | -0.916 (inactive) |
| Cc1ccc(-n2ncc3c(N4CCN(c5ccc(F)cc5)CC4)ncnc32)c(C)c1 | -0.733 (inactive) |
| CCCCCc1ccc(-c2ccc(C(=O)O)cc2)nc1 | -0.857 (inactive) |
| O=C(Nc1cccc(S(=O)(=O)Nc2ccc(Cl)cc2)c1)c1ccc2c(c1)OCCO2 | -1.08 (inactive) |
| S=C(NCc1ccc(Cl)cc1)NC12CC3CC(CC(C3)C1)C2 | -1.22 (inactive) |
| Cc1nc(C)c(-c2csc(NCCc3ccccc3)n2)s1 | -0.901 (inactive) |
| Cc1cc(C)cc(NS(=O)(=O)c2ccc(Oc3ncc(C(F)(F)F)cc3Cl)cc2)c1 | -0.961 (inactive) |
| N#Cc1nc(COc2ccc(-c3ccccc3)cc2)oc1NCc1cccnc1 | -0.991 (inactive) |
| Cn1c(=O)n(C)c2cc(S(=O)(=O)N3CCCc4ccccc43)ccc21 | -1.35 (inactive) |
| COc1ccc(CNc2nnnn2C)cc1 | -0.894 (inactive) |
| O=C1c2ccccc2C(Nc2ccc3c(c2)OCCO3)N1Cc1ccco1 (centres undefined) | -0.965 (inactive) |
| O=C(COC(=O)CCc1c[nH]c(=O)[nH]1)Nc1ccccc1Cl | -0.772 (inactive) |
| N#CC1=C(SCc2ccccc2)NC(=O)C(C#N)C12CCCC2 (centres undefined) | -0.894 (inactive) |
| O=C(COc1ccccc1)NCc1ccc2c(c1)OCO2 | -1.01 (inactive) |

| SMILES | YFP ratio F(max-min)/F0 |
| --- | --- |
| S=C(NCc1cccs1)Nc1ccc(Cl)cc1 | -1.2 (inactive) |
| Cc1ccc(C)c(N2CCN(S(=O)(=O)c3ccc4c(c3)oc(=O)n4C)CC2)c1 | -1.24 (inactive) |
| Cc1cc(C=O)c(C)n1-c1ccc(NC2CCCCC2)c([N+](=O)[O-])c1 | -0.94 (inactive) |
| CC(=O)c1c(C)[nH]c(C(=O)COC(=O)c2cccc(S(=O)(=O)N(C)c3ccccc3)c2)c1C | -1.08 (inactive) |
| O=C(Nc1nc(-c2ccc3c(c2)OCO3)cs1)c1ccncc1 | -0.891 (inactive) |
| CC(NC(=O)c1ccco1)C(=O)Nc1nc(-c2ccccn2)cs1 (centres undefined) | -1.13 (inactive) |
| Cc1ccc(N2C(=O)S/C(=C/c3cn(C)c4ccccc34)C2=O)cc1 | -0.76 (inactive) |
| COc1ccc(CN(C)C(=O)CC(c2ccccc2)c2ccccc2)cc1 | -1.04 (inactive) |
| CCOC(=O)N1CCN(C(=O)c2ccc3c(c2)N(Cc2ccc(C)cc2)CCS3)CC1 | -1.18 (inactive) |
| Cc1noc(C)c1COC(=O)c1cc2ccccc2cc1O | -0.996 (inactive) |
| COc1ccc2[nH]cc(/C=C(/C#N)S(=O)(=O)c3ccccc3)c2c1 | -1.14 (inactive) |
| O=C(N/N=C/c1cc(Cl)cc([N+](=O)[O-])c1O)C(O)(c1ccccc1)c1ccccc1 | -0.984 (inactive) |
| Cc1ccc2c(c1)N(S(=O)(=O)c1cc(-c3cc(C)no3)ccc1C)CCO2 | -0.714 (inactive) |
| COc1ccc(CCC(=O)c2ccc(OC)cc2)cc1 | -1.35 (inactive) |
| Cc1ccc(-c2noc(CSc3nnnn3-c3ccccc3)n2)cc1 | -0.963 (inactive) |
| CC(C)(C)C(=O)/C(C#N)=C/c1ccc(O)cc1 | -1.08 (inactive) |
| COC(=O)c1ccc(COC(=O)c2c(C)nn(Cc3ccccc3Cl)c2Cl)o1 | -1.29 (inactive) |
| CC1=NN(c2cccc(Cl)c2)C(=O)C12CC(C)=C(C)CS2 (centres undefined) | -1.3 (inactive) |
| CCOC(=O)c1cccc(NC(=O)CCn2nnc3ccccc32)c1 | -1.02 (inactive) |
| C=C(C)Cn1c(C)cc(C)c(S(=O)(=O)c2ccccc2C)c1=O | -0.995 (inactive) |

| SMILES | YFP ratio F(max-min)/F0 |
| --- | --- |
| Cc1nc2c(C(=O)NCc3ccc4c(c3)OCO4)c[nH]n2c(=O)c1Cc1ccccc1F | -1.21 (inactive) |
| COC(=O)c1ccc(NC(=O)c2ccccc2NS(=O)(=O)c2ccccc2)cc1 | -0.979 (inactive) |
| O=C(NC(=S)Nc1ccccc1C(=O)O)c1ccc(-c2ccc(Br)cc2)o1 | -1.06 (inactive) |
| CN1c2ccc(C=O)c3c(C=O)ccc(c23)N(C)C1(C)C | -1 (inactive) |
| Cc1ccccc1-n1nnnc1SCCCC(=O)c1ccc(F)cc1 | -1.2 (inactive) |
| Cc1ccc(F)cc1NC(=O)Cc1nn(C)c(=O)c2ccccc12 | -1.06 (inactive) |
| CC(C)CNC(=S)NNC(=O)c1nn(C)cc1Cl | -0.979 (inactive) |
| Cc1ccc(-n2[nH]c(C)c(/C=N/N3C(=O)c4cccc5cccc(c45)C3=O)c2=O)cc1 | -0.991 (inactive) |
| Cc1nc(SCC(=O)N2CCc3ccccc3C2)c2c(C)c(C)sc2n1 | -1.07 (inactive) |
| CSc1nsc(NC(=O)Nc2ccccc2)n1 | -0.839 (inactive) |
| CCOC(=O)N1CC=C2C(C#N)=C(N)C(C#N)(C#N)[C@H](c3cccs3)[C@H]2C1 | -1.01 (inactive) |
| CCC(=O)Nc1ccc2nc(C)n(Cc3ccccc3Cl)c(=O)c2c1 | -1.04 (inactive) |
| Cc1cccc(N=Nc2c(O)[nH]c3ccc(F)cc23)c1 | -0.957 (inactive) |
| COc1cccc(CNS(=O)(=O)c2ccc3c(c2)CC(C)N3C(=O)C2CCC2)c1 (centres undefined) | -1.01 (inactive) |
| C=CCn1c(SCC(=O)Nc2nc3ccccc3s2)nnc1-c1ccccc1O | -1.05 (inactive) |
| Fc1ccc(CSc2nnc(-c3cc4c(s3)-c3ccccc3CC4)o2)cc1 | -0.984 (inactive) |
| O=C(CSCc1ccc(Cl)cc1)N1CCN(Cc2ccc3c(c2)OCO3)CC1 | -1.19 (inactive) |
| CSc1cccc(NC(=S)N(C(C)C)C(C)c2ccccn2)c1 (centres undefined) | -0.907 (inactive) |
| CCCCn1ccnc1C(=O)c1cccc(S(=O)(=O)N2c3ccccc3CC2C)c1 (centres undefined) | -1.39 (inactive) |
